According to the antibiotic and cytotoxicity screens of Wong et al. (2023):
Screen size: about 39,000 compounds; about 500 (1.3%) were called active. What follows is part of a selection rich in actives, with near analogues and random picks from the rest.

The molecules below were run on S. aureus RN4220 (assay: growth inhibition call (relative growth <= 0.2)). Conditions: 50 µM.

| Compound | growth inhibition call |
| --- | --- |
| C[C@H](CO)N1C[C@H](C)[C@@H](CN(C)C(=O)Nc2ccccc2)OCCCC[C@H](C)Oc2ccc(NC(=O)Nc3cccc4ccccc34)cc2C1=O | inactive |
| C[C@@H]1CN([C@H](C)CO)C(=O)c2cc(NC(=O)Nc3ccc(C(F)(F)F)cc3)ccc2O[C@@H](C)CCCCO[C@H]1CN(C)C(=O)C1CCCCC1 | inactive |
| Cc1occc1CN | inactive |
| C[C@H]1CN([C@@H](C)CO)C(=O)c2cccc(NS(=O)(=O)c3cn(C)cn3)c2O[C@H]1CN(C)S(=O)(=O)c1cn(C)cn1 | inactive |
| COc1ccc2c(c(Br)c(C(=O)O)n2CCCOc2cccc3ccccc23)c1-c1ccccc1C | active |
| O=C(C[C@@H]1CC[C@@H]2[C@H](COC[C@H](O)CN2S(=O)(=O)c2ccc(Cl)cc2)O1)NCC1CCCCC1 | inactive |
| Cc1noc(C)c1NC(=O)Nc1ccc2c(c1)C(=O)N([C@H](C)CO)C[C@@H](C)[C@H](CN(C)S(=O)(=O)c1ccc(Cl)cc1)OCCCC[C@@H](C)O2 | inactive |
| O=C(O)c1cc(F)c2nc(N3[C@@H]4CC[C@H]3C[C@@H](OCc3c(-c5ccccc5OC(F)(F)F)noc3C3CC3)C4)sc2c1 | active |
| C[C@H]1CCCCO[C@H](CN(C)C(=O)Nc2ccccc2)[C@@H](C)CN([C@@H](C)CO)C(=O)c2cc(NC(=O)Cc3ccccc3)ccc2O1 | inactive |
| CCCCCCCCC=CCCCCCCCC(=O)[O-].[NH3+]CCO | inactive |
| COCCCOc1cc(C[C@@H](C[C@H](N)[C@@H](O)C[C@H](C(=O)NCC(C)(C)C(N)=O)C(C)C)C(C)C)ccc1OC | inactive |
| C[C@@H]1CCCCO[C@@H](CN(C)C(=O)CCCN(C)C)[C@H](C)CN([C@@H](C)CO)C(=O)c2cc(NC(=O)Nc3ccc(F)cc3)ccc2O1 | inactive |
| CCn1cc(C(=O)O)c(=O)c2cc(F)c(N3CCN(C(=S)Nc4cc(C(F)(F)F)ccc4Cl)CC3)cc21 | inactive |
| CCC1OC(=O)C(C)C(OC2CC(C)(OC)C(O)C(C)O2)C(C)C(OC2OC(C)CC(N(C)C)C2O)C(C)(O)CC(C)CN(C)C(C)C(O)C1(C)O (stereo not given) | active |
| C[C@@H]1CN([C@@H](C)CO)C(=O)c2cc(NC(=O)Nc3ccc(C(F)(F)F)cc3)ccc2O[C@@H]1CN(C)Cc1ccccc1 | inactive |
| COC(=O)N/N=C/c1ccc([N+](=O)[O-])o1 | inactive |
| C[C@H]1CN([C@@H](C)CO)S(=O)(=O)c2ccc(C#Cc3ccccc3)cc2O[C@H]1CN(C)C(=O)CN(C)C | active |
| C[C@H]1CN([C@@H](C)CO)C(=O)c2cc(NC(=O)Nc3ccc(C(F)(F)F)cc3)ccc2O[C@H]1CN(C)Cc1ccccc1 | active |
| Cc1ccc(S(=O)(=O)Nc2ccc3c(c2)C(=O)N([C@H](C)CO)C[C@@H](C)[C@H](CN(C)S(=O)(=O)c2ccc(C)cc2)OCCCC[C@H](C)O3)cc1 | inactive |
| Cc1cc(C(C)(C)CC(C)(C)C)ccc1OCCOCC[N+](C)(C)Cc1ccccc1.[Cl-] | active |
| NC(=O)CSc1nnnn1-c1ccccc1 | inactive |
| Cc1ccc(C(=O)N(CCCN)[C@@H](c2nc3cc(Cl)ccc3c(=O)n2Cc2ccccc2)C(C)C)cc1 | active |

| Compound | growth inhibition call |
| --- | --- |
| Cc1cc2nc(C(=O)NC[C@H]3CCCS(=O)(=O)C3)cc(-c3ccccc3Cl)c2c(C)c1-c1ccncc1 | inactive |
| Cc1ccc(S(=O)(=O)N(c2cccc(-n3cc(CCC(=O)NO)nn3)c2)S(=O)(=O)c2ccc(C)cc2)cc1 | active |
| CO[C@@H]1CN(C)C(=O)c2cc(NC(=O)CC(F)(F)F)ccc2OC[C@H](C)N(C(=O)C2CCOCC2)C[C@@H]1C | inactive |
| C[C@@H]1CCCCO[C@@H](CN(C)CC2CC2)[C@H](C)CN([C@@H](C)CO)C(=O)c2cc(NC(=O)Nc3ccc(C(F)(F)F)cc3)ccc2O1 | inactive |
| COc1cccc(OC)c1C(=O)NCCCO | inactive |
| O=C(O)c1ccc2cc(-c3ccc(O)c(C45CC6CC(CC(C6)C4)C5)c3)ccc2c1 | active |
| CC(O)C1C(=O)N2C(C(=O)O)=C(SC3CNC(C(=O)N(C)C)C3)C(C)C12 (stereo not given) | active |
| CC1(C)SC2C(NC(=O)Cc3ccccc3)C(=O)N2C1C(=O)[O-].[K+] (stereo not given) | active |
| CCCN(C)C[C@@H]1OCCCC[C@H](C)Oc2ccc(NC(=O)Nc3ccc(C(F)(F)F)cc3)cc2C(=O)N([C@H](C)CO)C[C@@H]1C | inactive |
| COc1ccc(CN(C)C[C@H]2OCCCC[C@H](C)Oc3ccc(NS(=O)(=O)c4c(C)noc4C)cc3C(=O)N([C@@H](C)CO)C[C@@H]2C)cc1 | inactive |
| CN[C@@H]1[C@@H](O[C@@]2(C)O[C@H](CO)[C@@H](N)[C@H](O)[C@H]2O)O[C@H]2C[C@@H](N)[C@@H](O[C@H]3[C@H](O)[C@@H](O)[C@H](N)C[C@@H]3N)O[C@@H]2[C@@H]1O | inactive |
| NCCC(O)C(=O)NC1CC(N)C(OC2OC(CN)C(O)C(O)C2O)C(O)C1OC1OC(CO)C(O)C(N)C1O.O (stereo not given) | inactive |
| C[C@H]1CCCC[C@]12NC(=O)NC2=O | inactive |
| C[C@H]1CCCCO[C@H](CN(C)C(=O)CCCN(C)C)[C@@H](C)CN([C@@H](C)CO)C(=O)c2cc(NC(=O)Nc3ccc(C(F)(F)F)cc3)ccc2O1 | inactive |
| C[C@@H]1CN([C@@H](C)CO)C(=O)c2cc(C#CC3(O)CCCC3)cnc2O[C@@H]1CN(C)S(=O)(=O)c1ccc(F)cc1 | inactive |
| CCCCC/C=C/CCC(=O)N[C@H]1[C@H](Oc2c3cc4cc2Oc2ccc(cc2Cl)[C@@H](O[C@@H]2O[C@H](CO)[C@@H](O)[C@H](O)[C@H]2NC(C)=O)[C@@H]2NC(=O)[C@H](NC(=O)[C@@H]4NC(=O)[C@H]4NC(=O)[C@@H](Cc5ccc(c(Cl)c5)O3)NC(=O)[C@H](N)c3ccc(O)c(c3)Oc3cc(O)cc4c3)c3ccc(O)c(c3)-c3c(O[C@H]4O[C@H](CO)[C@@H](O)[C@H](O)[C@@H]4O)cc(O)cc3[C@@H](C(=O)O)NC2=O)O[C@H](CO)[C@@H](O)[C@@H]1O | active |
| CC(=O)O[C@@H]1[C@@H]2OC(=O)[C@H](OC(C)=O)[C@@H]2O[C@H]1n1ccc(=O)[nH]c1=O | inactive |
| C[C@H](CO)N1C[C@H](C)[C@@H](CN(C)C(=O)Nc2ccccc2)Oc2c(NC(=O)C3CCOCC3)cccc2C1=O | inactive |
| Cc1ccc(S(=O)(=O)N(C)C[C@H]2OCCCC[C@H](C)Oc3ccc(NS(=O)(=O)c4ccc(Cl)cc4)cc3C(=O)N([C@H](C)CO)C[C@@H]2C)cc1 | inactive |
| CC(C)[Si](C#CCCc1ccccc1)(O[C@H](c1ccccc1)c1cn(Cc2ccccc2)nn1)C(C)C | inactive |
| C[C@@H]1CN([C@H](C)CO)S(=O)(=O)c2ccc(-c3cccc(C(=O)N(C)C)c3)cc2O[C@H]1CN(C)C(=O)Cc1ccccn1 | inactive |
| CC(C)NC(=O)N(C)C[C@@H]1Oc2ccc(NC(=O)Cc3ccccc3)cc2CC(=O)N([C@H](C)CO)C[C@@H]1C | inactive |

| Compound | growth inhibition call |
| --- | --- |
| C[C@H](CO)N1C[C@H](C)[C@@H](CN(C)Cc2ccc(-c3ccccc3)cc2)Oc2c(NS(=O)(=O)c3ccc(F)cc3)cccc2C1=O | inactive |
| COc1cc2nc(N3CCCN(Cc4ccccc4)CC3)nc(Nc3ccc(F)c(Cl)c3)c2cc1OC | inactive |
| CCCNC(=O)N1[C@@H]2Cn3c(cccc3=O)[C@H]1[C@@H](C(=O)NCC(F)(F)F)[C@@H]2CO | inactive |
| Cc1noc(C)c1NC(=O)Nc1ccc2c(c1)C(=O)N([C@H](C)CO)C[C@H](C)[C@@H](CN(C)C(=O)Nc1ccc(C(F)(F)F)cc1)O2 | inactive |
| CC(C)C[C@@H]1NC(=O)[C@@H](C(C)C)NC(=O)[C@@H]2CCCN2C(=O)[C@@H](CC(=O)O)NC(=O)[C@@H](Cc2c[nH]c3ccccc23)NC1=O | inactive |
| CCC1OC(=O)C(C)C(OC2CC(C)(OC)C(O)C(C)O2)C(C)C(OC2OC(C)CC(N(C)C)C2O)C(C)(O)CC(C)C(=O)C(C)C(O)C1(C)O (stereo not given) | active |
| COc1ccccc1C#Cc1ccc2c(c1)O[C@@H](CN(C)C(C)=O)[C@H](C)CN([C@@H](C)CO)S2(=O)=O | inactive |
| CN1CCN(CC(=O)N2c3ccccc3C(=O)Nc3cccnc32)CC1.Cl.Cl | inactive |
| O=C([C@H]1[C@H](CO)[C@H]2Cn3c(cccc3=O)[C@@H]1N2CC1CCCC1)N1CCOCC1 | inactive |
| COC(=O)[C@@H]1N2C(=O)[C@@H](N3CC4=C[C@@H](C5CC5)n5c(=O)n(C)c(=O)n5[C@@H]4[C@@H]3[C@@H](O)Cc3ccccc3)[C@H]2SC1(C)C | inactive |
| C[C@@H]1CN([C@H](C)CO)C(=O)c2cc(NC(=O)Nc3ccccc3)ccc2O[C@@H](C)CCCCO[C@@H]1CN(C)Cc1ccccc1 | inactive |
| CCn1cc(C(=O)N2CCN(C)CC2)c(=O)c2cc(S(=O)(=O)N(C)C)ccc21 | inactive |
| CC1=C(C(=O)O)N2C(=O)[C@@H](NC(=O)[C@@H](N)c3ccc(O)cc3)[C@H]2SC1 | inactive |
| O=c1[nH]c2ccsc2c(=O)n1CCO | inactive |
| C[C@H]1CN([C@@H](C)CO)C(=O)CCCn2nncc2CO[C@H]1CN(C)C(=O)Nc1cccc(C(F)(F)F)c1 | active |
| Cc1ccc(C(=O)N(CCCN)[C@@H](c2oc3cc(Cl)ccc3c(=O)c2Cc2ccccc2)C(C)C)cc1 | inactive |
| Cc1ccc(CN2CCN(CCO)CC2)o1 | inactive |
| CN(C)CCN(Cc1ccccc1)c1ccccn1.O=C(O)CC(O)(CC(=O)O)C(=O)O | inactive |
| C[C@@H]1CN([C@H](C)CO)C(=O)c2cc(NC(=O)Nc3ccc4c(c3)OCO4)ccc2O[C@@H](C)CCCCO[C@@H]1CN(C)C(=O)CCC(F)(F)F | inactive |
| O=C(C[C@@H]1CC[C@H]2[C@@H](COC[C@H](O)CN2C(=O)Nc2ccc(Cl)cc2)O1)NCCc1ccncc1 | inactive |
| C[C@@H]1CN([C@@H](C)CO)C(=O)c2cc(NC(=O)Cc3ccccc3)ccc2O[C@@H](C)CCCCO[C@H]1CN(C)Cc1ccc2c(c1)OCO2 | inactive |
